Source: PubChem BioAssay AID488969 (Vanderbilt High Throughput Screening Facility, 2010)
Over roughly 110,000 compounds, “z-score” has its median near -0.1; the highest 2% begin near 2. The entries come from a sample that favours the highest values as a whole. Activity calls are given as the source filed them.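 The calls were made as follows: active = z-score in the third read window above 3 or below -3; inactive = the rest.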

Each compound was assayed against Metabotropic glutamate receptor 8 (Rattus norvegicus) (UniProt P70579) (assay: rat mGluR8 modulators via GIRK flux, primary screen, cell-based, thallium flux, HTS (AID 488969)). Details: HEK293 rat mGluR8, GIRK (G protein-gated inwardly rectifying potassium channel) thallium flux, FluoZin2; at 10 µM; stronger effect = higher value; submaximal glutamate (EC20) added with thallium.
Sequence of Metabotropic glutamate receptor 8 (Rattus norvegicus) (P70579 whole entry, looked up): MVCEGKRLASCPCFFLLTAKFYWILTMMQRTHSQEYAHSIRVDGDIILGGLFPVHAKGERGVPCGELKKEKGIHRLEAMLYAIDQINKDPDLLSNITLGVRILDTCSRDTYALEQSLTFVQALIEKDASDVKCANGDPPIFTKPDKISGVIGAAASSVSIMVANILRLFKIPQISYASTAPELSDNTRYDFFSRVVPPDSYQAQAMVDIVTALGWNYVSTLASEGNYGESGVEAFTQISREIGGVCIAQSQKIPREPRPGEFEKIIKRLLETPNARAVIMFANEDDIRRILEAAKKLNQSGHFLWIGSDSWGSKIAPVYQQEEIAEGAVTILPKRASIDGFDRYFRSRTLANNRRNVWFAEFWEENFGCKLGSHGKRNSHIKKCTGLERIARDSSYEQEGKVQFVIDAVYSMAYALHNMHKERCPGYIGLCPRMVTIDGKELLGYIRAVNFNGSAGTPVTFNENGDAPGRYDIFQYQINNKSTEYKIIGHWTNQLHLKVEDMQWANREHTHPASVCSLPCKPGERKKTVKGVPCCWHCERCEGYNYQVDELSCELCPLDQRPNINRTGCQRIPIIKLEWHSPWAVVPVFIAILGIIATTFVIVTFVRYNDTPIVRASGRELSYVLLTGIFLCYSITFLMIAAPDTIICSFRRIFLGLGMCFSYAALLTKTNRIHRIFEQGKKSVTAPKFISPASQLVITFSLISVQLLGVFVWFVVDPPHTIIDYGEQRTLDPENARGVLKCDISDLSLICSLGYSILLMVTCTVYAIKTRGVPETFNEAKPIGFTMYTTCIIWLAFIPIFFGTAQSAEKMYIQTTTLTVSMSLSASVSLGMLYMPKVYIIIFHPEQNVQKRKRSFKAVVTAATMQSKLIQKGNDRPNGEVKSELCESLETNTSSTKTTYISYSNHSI

| Compound | z-score |
| --- | --- |
| CCCOC(=O)c1ccc(OCC(O)CN2C(=O)NC(C)(C)C2=O)cc1 (stereo not given) | 0.307 |
| Cc1ccc(-c2cc(C(=O)N3CCCC3)no2)cc1 | -0.457 |
| O=C(c1cccc(F)c1)N1CCN(C(=O)c2cc(-c3ccc(Cl)cc3Cl)on2)CC1 | 3.48 (active) |
| N=c1c2c(ncn1CCN1CCOCC1)Oc1ccc3ccccc3c1C2c1ccccc1 (stereo not given) | 4.03 (active) |
| Cc1ccc(-c2cc(-c3ccccc3C)[nH]n2)c(O)c1 | -0.115 |
| O=C(CN1C(=O)NC2(CCc3ccccc32)C1=O)Nc1ccc(N2CCOCC2)cc1 (stereo not given) | -0.205 |
| Cc1ccc2cc(COC(=O)c3ccncc3)c(=O)[nH]c2c1 | -0.162 |
| CC1(C(=O)NC23CC4CC(CC(C4)C2)C3)CC1(Cl)Cl (stereo not given) | -0.368 |
| O=C(c1cccc(F)c1)N1CCc2ccccc21 | -0.134 |
| CS(=O)(=O)N(CC(=O)Nc1ccc(F)c(F)c1)c1cccc([N+](=O)[O-])c1 | 0.348 |
| Cc1cc(C)cc(NC(=O)C(Nc2ccccc2)c2ccccc2)c1 (stereo not given) | 0.168 |
| COc1ccc(NC(=O)Cn2nnc(-c3ccccc3F)n2)cc1Cl | 0.202 |
| Cc1ccccc1NC(=S)c1nc2ccccc2[nH]1 | 10.9 (active) |
| N#C/C(=C\c1ccc(Cl)cc1Cl)c1n[nH]c(Cn2cncn2)n1 | -1.59 |
| CCOC(=O)N1CCN(C(=O)c2ccc3c(=O)n(CCC4=CCCCC4)c(=S)[nH]c3c2)CC1 | 0.221 |
| Cc1cccc(N2C(N)=NC(N)=NC23CCCCC3)c1 | 2.24 |
| Cn1c(=O)c2c(nc3sccn32)n(C)c1=O | 3.7 (active) |
| O=C1CCCc2c1cc(C(=O)NC1CCSC1=O)c(=O)n2-c1ccccc1 (stereo not given) | -0.276 |
| CCOC(=O)c1c(C)[nH]c(=S)c(C#N)c1-c1ccc(OC)cc1 | 0.501 |
| C=CCNC(=O)c1cc(Cl)ccc1Cl | 0.018 |
| COc1ccc(NC(=O)COC(=O)CC23CC4CC(CC(C4)C2)C3)c([N+](=O)[O-])c1 | 2.75 |
| CCc1ccc2nc(N3C(=O)c4oc5ccccc5c(=O)c4C3c3ccc(OC)c(OC)c3)sc2c1 (stereo not given) | -0.133 |

| Compound | z-score |
| --- | --- |
| O=C(NCc1cccs1)c1ccccc1C(=O)NCc1cccs1 | -0.214 |
| O=C(c1ccccc1F)N1CCN=C1SCc1cccnc1 | 0.643 |
| O=C(Nc1ccc(NC(=S)NC(=O)c2cccs2)cc1)c1ccccc1 | -0.193 |
| CC1(C)Cc2nc3sc4c(SCC(=O)NCc5ccco5)ncnc4c3cc2CO1 | -0.999 |
| CCN(CC)C(=O)CSc1nc2ncccc2[nH]1 | 1.1 |
| Cc1cc(C(=O)COc2nncc3ccccc23)c(C)n1C | 0.0547 |
| FC(F)(F)c1cnc(NNC(=S)Nc2ccccc2Cl)c(Cl)c1 | 5.28 (active) |
| Cc1ccc(C(=O)COC(=O)c2n[nH]c(=O)c3ccccc23)cc1 | -0.454 |
| O=C(C1CCCCN1S(=O)(=O)c1ccc(F)cc1)N1CCN(c2ccccc2F)CC1 (stereo not given) | -0.386 |
| O=C(/C=C/c1ccc(F)cc1)c1ccccc1Br | -0.272 |
| NC(N)=N/N=C/c1ccc(OCc2ccccc2)cc1 | 0.177 |
| COC(=O)CSc1nc2c(c(=O)[nH]c(=O)n2C)n1CCC(C)C | -0.127 |
| COc1cc(Nc2nc(SCC#N)nc3ccccc23)cc(OC)c1OC | 2.31 |
| CCOC(=O)c1cc2c(nc1NC(=S)NCc1ccccc1)CCCC2 | 2.16 |
| CCCN=CC1=C(O)CC(c2ccccc2)CC1=O (stereo not given) | -0.493 |
| CCC(C)NC(=O)C1CCN(c2nc(OC)nc(OC)n2)CC1 (stereo not given) | 0.12 |
| Cc1ccc(Nc2nnc(SC/C(O)=C(\C#N)c3nc4ccccc4[nH]3)s2)c(C)c1 | -0.166 |
| CC1CCN(c2ccc(NC(=S)NC(=O)c3ccc(-c4cccc([N+](=O)[O-])c4)o3)cc2)CC1 | -0.0494 |
| C=CCn1c(SC2CCOC2=O)nc2sc(C)c(C)c2c1=O (stereo not given) | -0.995 |
| Cc1ccc(Cn2c(SCC(=O)Nc3cc(C)on3)nc3ccccc3c2=O)cc1 | 1.07 |
| CSc1cccc(NC(=O)CN(c2cc(C)ccc2C)S(C)(=O)=O)c1 | 1.11 |
| O=C1CCCN1c1ccc(S(=O)(=O)NCCc2ccc(Cl)cc2)cc1 | 0.203 |

| Compound | z-score |
| --- | --- |
| c1ccc2cc(CN3CCOCC3)ccc2c1 | 0.71 |
| CCCCCC[n+]1c(-c2ccc(Cl)cc2Cl)csc1Nc1ccccc1 | -0.156 |
| Cc1ccccc1-c1nc(-c2ccc(NC(=O)c3ccc(Br)o3)cc2)no1 | 0.0114 |
| Cc1ccc(Nc2nnc(-c3ccncc3)s2)c(Br)c1 | 0.13 |
| CCOc1cc(-c2noc(-c3cccnc3)n2)ccc1OC | 3.79 (active) |
| COC(=O)c1sc(NC(=S)NC(=O)c2cccc(C)c2)nc1C | 4.51 (active) |
| C=CCn1c(SCC(=O)NCCc2ccccc2)nnc1C(C)NC(=O)c1cccs1 (stereo not given) | 0.0814 |
| O=C(Nc1cccc(-c2nnc(-c3ccccc3)o2)c1)C1CCCO1 (stereo not given) | 3 |
| COc1ccc(N2C(=O)/C(=C/c3cccnc3)NC2=S)cc1 | -0.439 |
| O=C(CCC(=O)Nc1ccccc1)NNC(=O)C(c1ccccc1)c1ccccc1 | 0.336 |
| CN(Cc1ccccc1)C(=S)NC(=O)c1ccc(-c2ccccc2)cc1 | 4.13 (active) |
| Cc1ccc(NC(=O)CCSCCC(=O)Nc2ccc(C)c(C)c2)cc1C | -0.0616 |
| CC(=N\Nc1ccc(Cl)cc1)/C(=N/O)C(=O)Nc1ccccc1 | 0.0464 |
| COC(=O)NC(=S)Nc1ccc(Oc2ccc(Cl)cc2)c(Cl)c1 | 1.29 |
| COc1ccc(C2c3c(oc4ccccc4c3=O)C(=O)N2c2ccccn2)cc1 (stereo not given) | -0.221 |
| Cn1c(SCc2cccc3ccccc23)nnc1-c1ccco1 | 2.15 |
| Cc1[nH]n(-c2ccccc2)c(=O)c1C=Nc1cccc2cccnc12 | 0.652 |
| Nc1sccc1C(=O)c1ccccc1 | 11 (active) |
| Cc1cc(C(=O)Nc2sc3c(c2C#N)CCC3)no1 | -0.0664 |
| CCc1ccc(/C=c2\s/c(=C\C(=O)C(C)(C)C)[nH]c2=O)cc1 | 7.24 (active) |
| COc1ccc(NC(=O)c2cccnc2SC)cc1S(=O)(=O)N1CCCCC1 | -0.467 |
| CC(C)OP(=O)(OC(C)C)C1(O)C(=O)Nc2ccccc21 (stereo not given) | -0.0437 |

| Compound | z-score |
| --- | --- |
| Cc1ccc(CO/N=C\Cc2snc(Sc3ncc(C(F)(F)F)cc3Cl)c2C#N)cc1 | 0.0198 |
| CCC(C)NC(=O)c1ccccc1NC(=O)Nc1ccccc1 (stereo not given) | 6.32 (active) |
| CCOC(=O)C1=C(C)NC(=O)NC1c1cccc(O)c1 (stereo not given) | -0.126 |
| COC(=O)C1=C(C(=O)c2ccccc2)C(c2ccc(OC)c(OC)c2)Nc2nnnn21 (stereo not given) | 0.0695 |
| COC(=O)c1ccc(/C=N/N2CCN(Cc3ccc(C)cc3C)CC2)cc1 | 2.42 |
| O=C(NCC1CCCO1)c1ccc(CS(=O)(=O)c2c(Cl)cccc2Cl)o1 (stereo not given) | -0.0453 |
| CCC(=O)NC(c1cccs1)c1cc([N+](=O)[O-])c2cccnc2c1O (stereo not given) | -0.0253 |
| C=CCn1c(SCC(=O)NCCC2=CCCCC2)nc2ccc(Cl)cc2c1=O | -0.151 |
| CC(C)OC(=O)/C(=C/c1cccnc1)NC(=O)c1ccccc1 | 3.22 (active) |
| COc1ccc(CCNC(=O)c2ccc(CN3CCC(Cc4ccccc4)CC3)cc2)cc1 | -0.304 |
| Cc1ccc(Oc2ncnc3sccc23)cc1 | 0.102 |
| CC(NS(=O)(=O)c1ccc(Cl)cc1)C(=O)NCc1ccco1 (stereo not given) | 0.0263 |
| CSc1nnc(-c2cc3c(s2)-c2ccccc2CC3)o1 | 0.0264 |
| Cc1c(Cl)cnc(NC(=O)COC(=O)CCC(=O)c2cccs2)c1Cl | -0.28 |
| COc1cc(C2N(c3ccc(F)cc3)C(=O)C3CCCN32)cc(OC)c1OC (stereo not given) | 0.416 |
| Cc1cccc(NC(=O)N(Cc2nc3ccccc3c(=O)[nH]2)C2CCCC2)c1 | 2.35 |
| COC(=O)C(C)Sc1nnc(-c2ccncc2)o1 (stereo not given) | -0.297 |
| O=C(Cc1ccccc1F)Nc1ccc(Cl)nc1 | 0.217 |
| O=C(NC(=S)N1CCCc2ccccc21)c1ccc(Br)cc1 | 9.56 (active) |
| Cc1nc2ccccc2cc1C(=O)N/N=C/c1ccco1 | 0.211 |
| CCOC(=O)c1c(CNCCN(CC)CC)n(C)c2cc(Br)c(OC)cc12 | 3.02 (active) |
| O=C(CNc1ccccc1)N/N=C/c1ccc2c(c1)OCO2 | -0.247 |

| Compound | z-score |
| --- | --- |
| COc1cccc(NC(=O)C(Sc2nnc3ccccn23)c2ccccc2)c1 (stereo not given) | -0.184 |
| CC1CCCCC1NC(=S)NC(=O)c1ccccc1Br (stereo not given) | 0.799 |
| Cc1ccc(N=C2NC(=O)CS2)cc1 | 2.26 |
| CC1=CC(C)(C)n2c(O)c(N=NC(N)=S)c3cccc1c32 | 2.69 |
| S=c1sc2c(N3CCN(Cc4ccccc4)CC3)ncnc2n1-c1ccccc1 | 0.467 |
| CCc1ccc(/C=C(\Cl)c2nc3cc(Cl)ccc3c(=O)[nH]2)cc1 | 0.511 |
| CCOCCc1nnc(NC(=O)c2cccc(F)c2)s1 | -0.243 |
| CCn1c(Cc2ccc(OC)cc2)nnc1SCC(=O)N1CCN(c2ccccc2)CC1 | 0.352 |
| CC(NC(=O)c1ccccc1NC(=O)CSc1nnnn1C)c1ccccc1 (stereo not given) | 2.05 |
| Fc1ccc2nc(Nc3nc4cc5c(cc4s3)OCCO5)sc2c1 | -0.101 |
| Cc1cccc(OCCCSc2nc3ccccc3[nH]2)c1 | 0.357 |
| COc1ccccc1C(=O)NCC1CCN(c2ccc(S(=O)(=O)N3CCOCC3)cc2)CC1 | -0.35 |
| CCN(CCNC(=O)C1CCN(Cc2nc(-c3ccc(Cl)cc3)oc2C)CC1)c1ccccc1 | 1.3 |
| COc1ccc(C(=O)NCCC2=CCCCC2)cc1OC | -0.214 |
| CC(=O)c1c(C)nn(C(C)CC(=O)O)c1C (stereo not given) | -0.0267 |
| COc1ccc(S(=O)(=O)NCCCCCC(=O)NCCCN2CCOCC2)cc1 | 2.89 |
| CCc1nc(SCC(=O)Nc2c(C)n(C)n(-c3ccccc3)c2=O)n[nH]1 | -0.584 |
| CC(C)(C)C1CC=C2C(C#N)=C(N)C(C#N)(C#N)C(c3cccs3)C2C1 (stereo not given) | 0.0392 |
| CCOC(=O)CSc1ncc(-c2ccccc2)cn1 | -0.0802 |
| CC(C)Cn1c(N)c(C(=O)CSc2ccccc2)c(=O)n(C)c1=O | -0.216 |
| CCOC(=O)/C(=C\Nc1ccc(OC(F)(F)F)cc1)Sc1ncc(C(F)(F)F)cc1Cl | -0.436 |
| Cc1ccc(C)c(OCC(=O)Nc2nc3ccc([N+](=O)[O-])cc3s2)c1 | 0.0186 |
